Data taken from the supplement of paper PMC6555819.

Assays:
Experiment in all cases: PBM binding z-score (relative to random genomic background probes); higher = stronger binding; sequences stand for … in GC…GCGATTGACAGCGTAGAATGAAGG
[1] = tested on: FXR:RXRa (NR concentration 270 nM, RXRa partner concentration 90 nM)
How it was run: (§1)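 Antibodies against each partner of ligand-free nuclear receptor dimers (one per run) detected binding on custom Agilent 4×180K protein-binding microarrays after 1 h incubation. The double-stranded probes had 34-nt variable regions carrying direct-repeat seeds, single-nucleotide variants, half-site ablations and random human genomic background sequences. Binding z-scores, from regression-normalized fluorescence, use the random background probes as reference.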

[2] = tested on: LXRa:RXRa (NR concentration 270 nM, RXRa partner concentration 90 nM)
How it was run: as §1

[3] = tested on: LXRa homodimer (NR concentration 270 nM)
How it was run: as §1

[4] = tested on: LXRb:RXRa (NR concentration 270 nM, RXRa partner concentration 90 nM)
How it was run: as §1

[5] = tested on: LXRb homodimer (NR concentration 270 nM)
How it was run: as §1

[6] = tested on: PPARa:RXRa (NR concentration 270 nM, RXRa partner concentration 90 nM)
How it was run: as §1

[7] = tested on: PPARg:RXRa (NR concentration 180 nM, RXRa partner concentration 90 nM)
How it was run: as §1

[8] = tested on: PPARg:RXRa 270nM:90nM, anti-RXR (NR concentration 270 nM, RXRa partner concentration 90 nM)
How it was run: as §1

[9] = tested on: PPARg:RXRa 30nM:10nM, anti-RXR (NR concentration 30 nM, RXRa partner concentration 10 nM)
How it was run: as §1

[10] = tested on: PPARg:RXRa 90nM:30nM, anti-RXR (NR concentration 90 nM, RXRa partner concentration 30 nM)
How it was run: as §1

[11] = tested on: PPARg:RXRa DBDmut IVT, anti-RXR (DBD mutation: RXRa K156A/R161A, NR concentration 270 nM, RXRa partner concentration 90 nM)
How it was run: as §1

[12] = tested on: PPARg:RXRa IVT, anti-PPARg (NR concentration 270 nM, RXRa partner concentration 90 nM)
How it was run: as §1

[13] = tested on: PPARg DBDmut:RXRa IVT, anti-PPARg (DBD mutation: PPARg1 K132A/R137A, NR concentration 270 nM, RXRa partner concentration 90 nM)
How it was run: as §1

[14] = tested on: PPARg DBDmut IVT, anti-PPARg (DBD mutation: PPARg1 K132A/R137A, NR concentration 270 nM)
How it was run: as §1

[15] = tested on: PPARg homodimer (NR concentration 180 nM)
How it was run: as §1

[16] = tested on: PXR:RXRa (NR concentration 270 nM, RXRa partner concentration 90 nM)
How it was run: as §1

[17] = tested on: PXR homodimer (NR concentration 270 nM)
How it was run: as §1

[18] = tested on: RARa:RXR (NR concentration 270 nM, RXRa partner concentration 90 nM)
How it was run: as §1

[19] = tested on: RARa homodimer (NR concentration 270 nM)
How it was run: as §1

[20] = tested on: RARb:RXRa (NR concentration 270 nM, RXRa partner concentration 90 nM)
How it was run: as §1

Sequence | PBM binding z-score [1] | PBM binding z-score [2] | PBM binding z-score [3] | PBM binding z-score [4] | PBM binding z-score [5] | PBM binding z-score [6] | PBM binding z-score [7] | PBM binding z-score [8] | PBM binding z-score [9] | PBM binding z-score [10] | PBM binding z-score [11] | PBM binding z-score [12] | PBM binding z-score [13] | PBM binding z-score [14] | PBM binding z-score [15] | PBM binding z-score [16] | PBM binding z-score [17] | PBM binding z-score [18] | PBM binding z-score [19] | PBM binding z-score [20]
GCTAGTTGGTCAGTATAAGGTCACACACCGGTCG | 3.04 | 2.87 | 3.48 | 2.64 | 0.601 | 3.23 | 1.38 | 2.09 | 0.612 | 1.37 | 1.28 | 2.3 | 0.282 | 0.251 | 4.01 | 4.26 | 1.61 | 4.86 | 2.27 | 3.5
TCTCAAAGTTCAAAGGTAACGTAAGTATCCACAC | 6.76 | 6.41 | 5.13 | 4.82 | 2.02 | 5.43 | 4.77 | 5.77 | 5.16 | 5.6 | 2.92 | 1.65 | 0.898 | 1.45 | 3.16 | 5.66 | 4.17 | 6.13 | 2.08 | 5.15
CCTACTGAGCCATCAGGTCATTGATATCAACGTT | 1.58 | 1.47 | 2.08 | 2.26 | 0.649 | 1.79 | 0.302 | 0.843 | 0.137 | 0.472 | 1.16 | 1.31 | 0.489 | -0.632 | 2.1 | 2.1 | 1.55 | 2.21 | 1.53 | 1.81
TTACCAAGGTGAAGGTCGTTGACCCCTCTGTAGA | 6.12 | 5.25 | 2.15 | 4.5 | -0.739 | 4.34 | 3.79 | 4.59 | 2.37 | 3.77 | 1.51 | 3.73 | -0.0772 | -0.567 | 2.99 | 4.73 | 0.313 | 5.73 | 0.145 | 2.87
CCGACTGGGGCATAAGGTTACCCTAAGCCAGCCC | 0.368 | 0.99 | -0.135 | 0.439 | -1.18 | 1.6 | 1.95 | 3.02 | 0.838 | 2.09 | 2.4 | 2.69 | -0.367 | -1.53 | -0.0921 | 0.213 | -0.708 | 1.1 | -0.511 | 1.26
ATCTCTAGGTAAAGATCGTTCAGTGAATGCAAAT | -0.176 | 1.87 | -0.123 | 0.339 | 0.387 | 0.218 | 0.287 | 0.923 | 0.249 | 0.749 | 2.03 | 1.66 | 1.31 | 0.707 | 0.555 | -0.16 | 0.0441 | 0.0862 | 0.49 | -0.0299
CGAACTAGGTCATCCAGGATAGTGAATACATTGA | 4.33 | 2.51 | 0.425 | 2.22 | -0.0288 | 4.87 | 7.49 | 6.2 | 3.48 | 5.72 | 7.97 | 8.31 | 1.76 | 1.58 | 1.43 | 1.54 | 0.608 | 2.18 | 1.13 | 3.78
CAAACTAGGTCAAGAGTTCAAAGTCCGCTTCCCG | 5.67 | 5.69 | 6.24 | 4.15 | 1.05 | 6.1 | 9.08 | 7.81 | 6.8 | 8.19 | 8.53 | 8.57 | 5.05 | 5.84 | 7.86 | 6.27 | 10.5 | 6.61 | 2.65 | 4.74
ATCCCTAGGTAAAAGTTCAGTGAATCCCGAGGAT | 0.811 | 1.11 | 0.954 | 0.838 | 0.347 | 2.71 | 3.92 | 4.85 | 3.04 | 4.55 | -0.636 | 1.17 | -0.0921 | 0.662 | 0.927 | 1.97 | 1.19 | 1.18 | 0.513 | 2.16
AGAATGAGGTTATCAAAGATCAGGGAAACGCTTG | 1.6 | 5.08 | -0.032 | 2.44 | -0.277 | 3.13 | 1.78 | 1.69 | 0.863 | 1.53 | 2.98 | 2.51 | 1.56 | 0.266 | 0.544 | 1.25 | 0.0151 | 1.6 | 0.154 | 1.33
ACTAGCAGGCCAAGTTTGGGTCACCCAAACAAAG | 0.488 | 0.347 | -0.356 | 0.836 | -0.589 | 1.98 | 0.125 | 0.213 | -0.577 | -0.0867 | 0.771 | 1.58 | -0.22 | -0.356 | 0.716 | 1.08 | -0.637 | 1.89 | -1.22 | 2.06
TCTGCTAGGTCACCGATGGTCAGCTAATCTGCTA | 3.75 | 3.3 | -0.47 | 2.07 | -0.343 | 3.82 | 3.64 | 4.04 | 2.09 | 3.11 | 4.6 | 4.81 | 0.945 | 0.734 | 0.378 | 1.91 | -1.04 | 2.75 | -1.39 | 4.36
ATGTGTAGGTTATCGGGTCATTCAGTTTGCGCAT | 3.54 | 3.13 | 1.9 | 3.3 | 1.26 | 4.08 | 4.09 | 4.29 | 1.54 | 3.43 | 4.63 | 5.37 | 1.53 | 2.39 | 3.67 | 4.09 | 9.38 | 4.11 | 2.56 | 2.75
CAAACTAGGTCACTGAGGTCAAAGTCCGTGCGTA | 6.44 | 5.9 | 5.56 | 5.66 | 1.56 | 6.2 | 9.39 | 7.91 | 5.72 | 7.61 | 8.41 | 8.65 | 1.56 | 0.597 | 4.26 | 6.53 | 12.1 | 6.4 | 0.887 | 4.89
TCTTGTAGATCAAGCAGGATAAGAAAGCCTGAGT | -0.0578 | -0.0477 | -0.267 | -0.411 | -0.605 | 0.163 | -0.0969 | 0.937 | 2.58 | 1.76 | 1.53 | 0.265 | 0.695 | 0.533 | 0.027 | -0.0334 | 0.538 | 0.108 | 0.37 | -0.349
ACTATAAGTTGACTTAGGGCAACCGATACGACGC | 0.483 | 0.919 | 0.287 | 0.215 | 0.348 | 0.427 | 1.23 | 0.205 | 0.44 | 0.54 | -0.174 | 0.419 | 0.924 | 0.648 | 0.0162 | 0.385 | 0.624 | 0.604 | 0.56 | 1.2
GCAGACAGGTGAAACGCCGGTAACTCAGGGTGGC | -0.365 | -0.144 | -0.611 | -0.313 | -0.77 | 0.601 | 0.303 | -0.0478 | -0.502 | -0.552 | 0.72 | 0.227 | -0.163 | -1.53 | -0.427 | -0.468 | -0.822 | 0.0984 | -1.03 | 0.606
AGAACGGGGGCAATGAGTTGATAGCACGGGTGGC | 2.35 | 2.45 | 0.461 | 4.18 | 6.07 | 3.66 | 2.98 | 4.15 | 2.33 | 3.26 | 4.36 | 5.56 | 9.77 | 9.9 | 1.96 | 3.74 | 6.38 | 2.68 | 1.18 | 3.02
CCTACTCGGCCAAGGTCATTGATCAGTCAAAGCA | 3.57 | 3.69 | 2.12 | 3.18 | 0.93 | 3.52 | 1.32 | 2.35 | 0.335 | 1.69 | 1.8 | 1.68 | -0.0349 | -0.365 | 2.76 | 3.75 | 2.34 | 3.59 | 1.82 | 3.52
